Assay [1] has as its target Cytochrome P450 3A4 (Homo sapiens) (UniProt P08684). Put plainly: qHTS Assay for Inhibitors and Substrates of Cytochrome P450 3A4 (AID 884). For activity change, negative = inhibition: % is set by controls: 0 for no effect and ±100 for the full control effect. Note: nearly all actives have a fitted effect of over 50% in size. Note: potency is the fitted concentration of half-maximal effect. The note with it: recombinant CYP3A4, Luciferin-PPXE luminescence; series mostly up to 57.1 µM. A digest of the protocol: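 20 nM human CYP3A4 with 25 uM Luciferin-PPXE (at KM) in 200 mM KPO4, preincubated 10 min with compound; NADPH regeneration started a 60 min RT reaction. Luciferin detected by luminescence, normalized to 57 uM ketoconazole as full inhibition.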

Assay [2] in a line: Confirmation and Secondary Assay for Modulators of Hemoglobin Beta Chain Splicing at IVS2 654 locus (AID 910).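 Note: per-well total GFP intensity by laser scanning cytometry after 2-day treatment; % of control where 0% means no effect.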 To be noted: HeLa EGFP-654 splicing reporter, GFP fluorescence, 48 h; series mostly up to 46.1 µM. A digest of the protocol: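 HeLa cells stably carrying EGFP interrupted by mutant beta-globin IVS2-654 intron (CMV-driven) were treated with compound for 2 days at 37C; corrected splicing was scored as total peak GFP intensity per well (488 nm excitation, 500-520 nm emission).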

Assay [3] can be described thus: Confirmation and Secondary Assay for Modulators of Hemoglobin Beta Chain Splicing at IVS2 705 locus (AID 930).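 Note: HeLa cells stably expressing the EGFP-705 splicing reporter; GFP fluorescence per well restored by corrected splicing of the IVS2-705 intron in EGFP; % of control where 0% means no effect.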 The note with it: HeLa EGFP-705 splicing reporter, GFP fluorescence, 48 h; series mostly up to 46.1 µM. The gist of the method:
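Per-well GFP, captured at 1 x 8 µm resolution with 488 nm excitation, served as the read-out for HeLa EGFP-705 cells incubated 2 days with test compound versus DMSO.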

The nature of assay [4]: qHTS Assay for Lipid Storage Modulators (AID 1519; calls by dose curve; for activity change, negative = inhibition: % is set by controls: 0 for no effect and ±100 for the full control effect). To be noted: Drosophila S3 cells, BODIPY lipid droplet/cell ratio, laser cytometry, cells loaded with oleic acid; for activity change, negative = inhibition: at 57.5 µM (top of the series). A digest of the protocol: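 Cells seeded at 5,000 per well were treated with compounds over a concentration series and loaded with oleic acid (400 uM, as added). Lipid droplet fluorescence (488 nm excitation, 500-530 nm channel) was read by laser-scanning cytometry and normalized to 20 uM Triacsin C.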
For orientation: In qHTS, concentration-response curves come from the screen itself.

[5] abbreviates: measured here: cell count channel max response.
The mark [6] stands for this setting: measured here: lipid channel max response.

Records with an inconclusive call do not appear. Activity calls are given as the source filed them. Unless noted, calls come from the whole dose curve; as a rule, active = well fitted curve in the direction sought with a large enough effect; inconclusive = small, poorly fitted or top-dose-only effect, or another doubt; inactive = no such curve, though single readings can be large; an effect the other way counts as inactive or inconclusive.

Sequence of Cytochrome P450 3A4 (Homo sapiens) (P08684 whole entry, looked up): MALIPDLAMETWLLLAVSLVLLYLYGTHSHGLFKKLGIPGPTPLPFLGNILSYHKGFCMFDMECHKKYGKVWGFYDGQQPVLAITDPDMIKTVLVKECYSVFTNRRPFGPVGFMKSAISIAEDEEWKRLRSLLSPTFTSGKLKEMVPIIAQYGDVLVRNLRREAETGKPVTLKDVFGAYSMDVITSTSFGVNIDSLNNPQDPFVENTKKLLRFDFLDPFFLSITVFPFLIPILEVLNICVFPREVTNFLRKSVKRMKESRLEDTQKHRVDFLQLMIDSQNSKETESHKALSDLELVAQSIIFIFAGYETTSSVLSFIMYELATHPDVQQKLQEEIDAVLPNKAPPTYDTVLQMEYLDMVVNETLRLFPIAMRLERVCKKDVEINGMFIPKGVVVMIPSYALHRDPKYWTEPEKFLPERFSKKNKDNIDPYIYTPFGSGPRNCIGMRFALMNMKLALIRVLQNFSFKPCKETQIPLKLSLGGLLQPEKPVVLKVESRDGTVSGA

As for `OCC1OC(n2cnc3c(Cl)ncnc32)C(O)C1O` (stereo not drawn), the Potency result in assay [1], in assay [2] and in assay [3] was “inactive” throughout. Besides, in assay [4], the activity change, negative = inhibition was 1.41% (inactive). The values for the max response in assay [4] (setting [5]) and in assay [4] (setting [6]) were 10.1% and 10.3%, respectively.

Turning to `CC(CC(O)C1OC1(C)C)C1CCC2(C)C3=CCC4C(C)(C)C(=O)CCC4(C)C3CC[C@@]12C` (stereo partly drawn), the Potency entry in assay [1], in assay [2] and in assay [3] was “inactive” throughout. In addition, in assay [4], the activity change, negative = inhibition is 3.08% (inactive). Moreover, the values for the max response in assay [4] (setting [5]) and in assay [4] (setting [6]) were 2.59% and 11%, respectively.

For `CC(C1OC(C)(C)C(O)C1O)C1CC[C@@]2(C)C3=CCC4C(C)(C)C(=O)CC[C@]4(C)C3CC[C@@]12C` (stereo partly drawn), the Potency result in assay [1], in assay [2] and in assay [3] was “inactive” throughout. Moreover, the activity change, negative = inhibition in assay [4] was 5.14% (inactive). The values for the max response in assay [4] (setting [5]) and in assay [4] (setting [6]) were -0.971% and 3.6%, respectively.

With `CC12CCC3c4ccc(OCc5ccccc5)cc4CCC3C1CC(O)C2O` (stereo not drawn), the Potency entry in assay [1], in assay [2] and in assay [3] was “inactive” throughout. The activity change, negative = inhibition in assay [4] was 3.93% (inactive). The figures for the max response in assay [4] (setting [5]) and in assay [4] (setting [6]) were 2.78% and 8.16%, respectively.

Regarding `O=c1cc(-c2ccc(O)cc2)oc2cc(OC3OC(CO)C(O)C(O)[C@H]3O[C@@H]3OC[C@@](O)(CO)C3O)cc(O)c12` (stereo partly drawn), the Potency result in assay [1], in assay [2] and in assay [3] was “inactive” throughout. Moreover, the activity change, negative = inhibition in assay [4] is 1.57% (inactive). Also, the max response in assay [4] (setting [5]) was 23.4%; in assay [4] (setting [6]), 26.6%.

Turning to `O=C(/C=C/c1ccccc1)c1ccc(O[C@H]2OC(CO)C(O)C(O)C2O)cc1O` (stereo partly drawn), the Potency result in assay [1], in assay [2] and in assay [3] was “inactive” each time. Also, the activity change, negative = inhibition in assay [4] is -0.595% (inactive). Also, the max response worked out at 18.3% in assay [4] (setting [5]) and 22.6% in assay [4] (setting [6]).

Take `CC(=O)O[C@@]1(C(C)=O)CCC2C3C=C(Cl)C4=CC(=O)CC[C@]4(C)C3CC[C@]21C` (stereo partly drawn): the Potency result in assay [1], in assay [2] and in assay [3] was “inactive” each time. Moreover, the activity change, negative = inhibition in assay [4] was -2.19% (inactive). In addition, the results for the max response in assay [4] (setting [5]) and in assay [4] (setting [6]) were -10.2% and -9.83%, respectively.

Regarding `CC(=O)O[C@@]1(C(C)=O)CCC2C3C=C(C)C4=CC(=O)CCC4(C)C3CCC21C` (stereo partly drawn), the Potency result in assay [1], in assay [2] and in assay [3] was “inactive” each time. The activity change, negative = inhibition in assay [4] was 3.94% (inactive). The max response in assay [4] (setting [5]) was 7.28%; in assay [4] (setting [6]) it was 12.7%.

As for `CCC(=O)OC1C2CC3=C4CC(=O)OC(c5ccoc5)[C@]4(C)CCC3[C@@](C)(C2=O)C(CC(=O)OC)C1(C)C` (stereo partly drawn), the Potency entry in assay [1], in assay [2] and in assay [3] was “inactive” in each case. The activity change, negative = inhibition in assay [4] was -15.8% (inactive). The values for the max response in assay [4] (setting [5]) and in assay [4] (setting [6]) were -7.4% and -17%, respectively.

For `Oc1cc(O)c2c(c1)OC(c1cc(O)c(O)c(O)c1)C(O)C2` (stereo not drawn), the Potency entry in assay [1], in assay [2] and in assay [3] was “inactive” each time. Further, the activity change, negative = inhibition in assay [4] was 12.8% (inactive). Moreover, the max response in assay [4] (setting [5]) was found to be 12.7%; in assay [4] (setting [6]), 24.8%.

For the compound `Cc1cc(O)c2c(c1O)C(=O)c1c(O)cc(C)c(O)c1C2=O`, the Potency entry in assay [1], in assay [2] and in assay [3] was “inactive” throughout. Besides, in assay [4], the activity change, negative = inhibition was 6.96% (inactive). The max response was -16.3% in assay [4] (setting [5]) and -8.79% in assay [4] (setting [6]).

Consider `CC(C)CCCC(C)C1CCC2C3C(=O)C=C4CC(O)CC[C@@]4(C)C3CC[C@@]12C` (stereo partly drawn), for which the Potency result in assay [1], in assay [2] and in assay [3] was “inactive” throughout. Moreover, the activity change, negative = inhibition in assay [4] is -2.06% (inactive). Also, the max response came out at 8.46% in assay [4] (setting [5]) and 5.18% in assay [4] (setting [6]).

`COC(=O)C(O)C1C(C)(C)C(OC(C)=O)C2CC3=C4CC(=O)OC(c5ccoc5)[C@]4(C)CCC3[C@@]1(C)C2=O` (stereo partly drawn): the Potency in assay [1] is 10 µM (active). Also, the Potency entry in assay [2] and in assay [3] was “inactive” each time. The activity change, negative = inhibition in assay [4] is 0.311% (inactive). Besides, the max response in assay [4] (setting [5]) was 4.91%; in assay [4] (setting [6]), 8.34%.

The values above are taken from PubChem BioAssay (NCATS).
